This is an account of results in paper PMC11062922 (Nature Chemical Biology, 2023).

Holding throughout (parameters): species or system human, MV4-11 + K-562 + COLO205 + SK-N-BE2 + OVCAR-8
Test [1] relates to AKT1. As to conditions: read-out: apparent Kd, n = 1.
In test [2] the test system is AKT2. The conditions noted are these: read-out: apparent Kd, n = 1.
For test [3], the system named is HCK. The conditions noted are these: read-out: apparent Kd; compound concentrations:100 nM and 1000 nM (sheet 'Samples'); n = 1.
In test [4] the test system is MAP2K2. As to conditions: read-out: apparent Kd, n = 1.
Test [5] has as its system NQO1. As to conditions: read-out: apparent Kd, n = 1.
Test [6] has as its system RET. As to conditions: read-out: apparent Kd; compound concentrations:100 nM and 1000 nM (sheet 'Samples'); n = 1.
In test [7] the test system is TP53RK. As to conditions: read-out: apparent Kd; compound concentrations:100 nM and 1000 nM (sheet 'Samples'); n = 1.
Test [8] relates to YES1. As to conditions: read-out: apparent Kd; compound concentrations:100 nM and 1000 nM (sheet 'Samples'); n = 1.
In test [9] the test system is ADRBK1. The conditions noted are these: read-out: apparent Kd, compound concentrations: 100 nM and 1000 nM (sheet 'Samples'), n = 1.
In test [10] the test system is ERBB3. As to conditions: read-out: apparent Kd, compound concentrations: 100 nM and 1000 nM (sheet 'Samples'), n = 1.
In test [11] the test system is MAP2K1. The conditions noted are these: read-out: apparent Kd, compound concentrations: 100 nM and 1000 nM (sheet 'Samples'), n = 1.
Test [12] has as its system NQO2. As to conditions: read-out: apparent Kd; compound concentrations: 100 nM and 1000 nM (sheet 'Samples'), CATDS: 0.16308472458482501; n = 1.
For test [13], the system named is MAPK14. The conditions noted are these: read-out: apparent Kd; compound concentrations: 100 nM and 1000 nM (sheet 'Samples'), CATDS: 0.54620788714076096; n = 1.
Test [14] has as its system MAPK9. As to conditions: read-out: apparent Kd, compound concentrations: 100 nM and 1000 nM (sheet 'Samples'), n = 1.
The subject of test [15] is MAPKAPK2. As to conditions: read-out: apparent Kd; compound concentrations: 100 nM and 1000 nM (sheet 'Samples'), CATDS: 0.40894707261739799; n = 1.
The subject of test [16] is CDC42. The conditions noted are these: read-out: apparent Kd; compound concentrations: 100 nM and 1000 nM (sheet 'Samples'), CATDS: 5.0343094610780299E-2; n = 1.
Test [17] concerns DYNC1LI1. The conditions noted are these: read-out: apparent Kd; compound concentrations: 100 nM and 1000 nM (sheet 'Samples'), CATDS: 4.8109196484876701E-2; n = 1.
Test [18] deals with GARS. The conditions noted are these: read-out: apparent Kd; compound concentrations: 100 nM and 1000 nM (sheet 'Samples'), CATDS: 4.5585082575177599E-2; n = 1.
In test [19] the test system is GSK3A. The conditions noted are these: read-out: apparent Kd; compound concentrations: 100 nM and 1000 nM (sheet 'Samples'), CATDS: 8.5551067641828404E-2; n = 1.
In test [20] the test system is GSK3B. As to conditions: read-out: apparent Kd; compound concentrations: 100 nM and 1000 nM (sheet 'Samples'), CATDS: 0.10546569208605799; n = 1.
The test system of test [21] is HSP90B1. The conditions noted are these: read-out: apparent Kd; compound concentrations: 100 nM and 1000 nM (sheet 'Samples'), CATDS: 4.7547071429497198E-2; n = 1.
The test system of test [22] is MDN1. As to conditions: read-out: apparent Kd; compound concentrations: 100 nM and 1000 nM (sheet 'Samples'), CATDS: 4.19866133995229E-2; n = 1.
Test [23] deals with MYLK3. The conditions noted are these: read-out: apparent Kd; compound concentrations: 100 nM and 1000 nM (sheet 'Samples'), CATDS: 4.95763825338097E-2; n = 1.
The test system of test [24] is NNT. As to conditions: read-out: apparent Kd; compound concentrations: 100 nM and 1000 nM (sheet 'Samples'), CATDS: 4.95392498935424E-2; n = 1.
Test [25] has as its system OPA1. As to conditions: read-out: apparent Kd; compound concentrations: 100 nM and 1000 nM (sheet 'Samples'), CATDS: 4.33362445952395E-2; n = 1.
Test [26] concerns PGK1. The conditions noted are these: read-out: apparent Kd; compound concentrations: 100 nM and 1000 nM (sheet 'Samples'), CATDS: 0.623413247361988; n = 1.
The subject of test [27] is PRKCA. The conditions noted are these: read-out: apparent Kd; compound concentrations: 100 nM and 1000 nM (sheet 'Samples'), CATDS: 4.05038047397221E-2; n = 1.
Test [28] relates to PRKCD. As to conditions: read-out: apparent Kd; compound concentrations: 100 nM and 1000 nM (sheet 'Samples'), CATDS: 3.9953874898385103E-2; n = 1.
Test [29] concerns TNIK. As to conditions: read-out: apparent Kd; compound concentrations: 100 nM and 1000 nM (sheet 'Samples'), CATDS: 4.3236885400500899E-2; n = 1.
In test [30] the test system is VDAC3. As to conditions: read-out: apparent Kd; compound concentrations: 100 nM and 1000 nM (sheet 'Samples'), CATDS: 4.2633905781269299E-2; n = 1.
Test [31] relates to CDK10. The conditions noted are these: read-out: apparent Kd; compound concentrations: 100 nM and 1000 nM (sheet 'Samples'), CATDS: 0.51704029448555699; n = 1.
The subject of test [32] is CDK6. As to conditions: read-out: apparent Kd; compound concentrations: 100 nM and 1000 nM (sheet 'Samples'), CATDS: 0.20931890266427899; n = 1.
In test [33] the test system is PRKACG. As to conditions: read-out: apparent Kd; compound concentrations: 100 nM and 1000 nM (sheet 'Samples'), CATDS: 0.40146810270516797; n = 1.
The mark [34] stands for this setting: compound concentrations:100 nM and 1000 nM (sheet 'Samples').

Read-outs that look alike come from different tables or passages of the source.

As for `C=CC(=O)Nc1cc(-c2nn(C3CCC(N4CCN(C(C)=O)CC4)CC3)c3ncnc(N)c23)ccc1Oc1ccccc1` (centres unmarked) [TX-85-1], the potency estimated from few doses in test [1] (setting [34]) was 2280 nM; in test [2] (setting [34]), 2250 nM; in test [3], 799 nM; in test [4] (setting [34]) it was 1550 nM; in test [5] (setting [34]) it was 1480 nM; in test [6] it was 712 nM. Besides, the potency estimated from few doses was 1620 nM in [7] and 918 nM in [8].
Turning to `Cn1c(=O)c(F)c(Nc2ccc(I)cc2F)c2c(=O)n(OC[C@H](O)CO)cnc21` [TPKI-16], the potency estimated from few doses was 1780 nM in [9] (CATDS: 0.13244009116627101); 1370 nM in test [10] (CATDS: 0.13947545743424); 12.2 nM in test [11] (CATDS: 0.50931897145829497); 15 nM in test [4] (compound concentrations: 100 nM and 1000 nM (sheet 'Samples'), CATDS: 0.45776902126379299); 677 nM in [12].
Turning to `Cl.Cn1c(=O)c(Oc2ccc(F)cc2F)cc2cnc(NCC(C)(C)O)nc21` [RO3308967-001], the potency estimated from few doses in [9] (CATDS: 0.168792750193444) is 1780 nM; in test [13], 44 nM; in test [14] (CATDS: 0.17242966969454199), 1600 nM; in test [15], 76.7 nM.
As to `Cn1cc(C2=C(c3cn(C)c4c(N)cccc34)C(=O)NC2=O)c2ccccc21` [RO0317482-000], the potency estimated from few doses was 1790 nM in test [1] (compound concentrations: 100 nM and 1000 nM (sheet 'Samples'), CATDS: 4.4101078523111903E-2); 1310 nM in [16]; 1450 nM in test [17]; 1510 nM in test [10] (CATDS: 4.7313636214179999E-2); 1650 nM in [18]; 484 nM in test [19]. For the same compound, the potency estimated from few doses in test [20] is 343 nM; in test [21], 1490 nM; in [11] (CATDS: 4.25622085031407E-2) it was 1960 nM; in [4] (compound concentrations: 100 nM and 1000 nM (sheet 'Samples'), CATDS: 4.6529537247477E-2) it was 1570 nM; in [22] it was 2030 nM; in [23] it was 1360 nM. For the same compound, the potency estimated from few doses was 1360 nM in test [24]; 1530 nM in test [5] (compound concentrations: 100 nM and 1000 nM (sheet 'Samples'), CATDS: 4.7041069195994198E-2); 1870 nM in test [25]; 20.4 nM in test [26]; 2240 nM in test [27]; 2330 nM in test [28]. The potency estimated from few doses in [29] was 1880 nM; in test [30] it was 1950 nM.
Regarding `Cc1cc(Cl)cc2c1NC(=O)C2=NNc1ccc(S(N)(=O)=O)cc1` [GW279320X], the potency estimated from few doses in test [1] (compound concentrations: 100 nM and 1000 nM (sheet 'Samples'), CATDS: 0.213173393679812) is 1720 nM; in test [2] (compound concentrations: 100 nM and 1000 nM (sheet 'Samples'), CATDS: 0.21750959040308801), 1630 nM; in test [31], 316 nM; in [32], 1810 nM.
`COC(=O)c1c(-c2ccccc2)c2cc(OC)ccc2c(=O)n1Cc1ccccc1` [TPKI-97]: the potency estimated from few doses was 1400 nM in test [9] (CATDS: 0.31449304008803602), 1550 nM in [14] (CATDS: 0.30035248026311001) and 872 nM in test [33].
